Values joined by “and” are separate entries in the source; they are usually repeats but may differ in a detail not shown here. Equal values may be shown once. Records with an inconclusive call do not appear. A call without a number means that no potency is given here. Active and inactive are the calls of the source. Calls come from the whole dose curve; as a rule, active = well fitted cell-killing curve with a large enough effect in the repeat runs; inconclusive = weak or mixed curves, or effect the other way; inactive = flat fitted curve, though single readings scatter.

The values below come from PubChem BioAssay (Tox21).
Potency is the fitted concentration of half-maximal effect.

A short description of this assay: qHTS RealTime-Glo MT Cell Viability Assay in HEK293 cells - 24 hour (AID 1224886). Note: nearly all actives have a fitted effect of over 50% in size. The settings on record: RealTime-Glo luminescence; series mostly up to 76.8 µM. From the text:
National Center for Advancing Translational Sciences [NCATS]
NIH Chemical Genomics Center [NCGC]
U.S. Environmental Protection Agency [EPA]
National Institutes of Environmental Health Sciences [NIEHS]
National Toxicology Program [NTP]
U.S. Food and Drug Administration [FDA]
Measure of cell viability is critical in the cell-base assay. Analysis of cell viability is necessary for the characterization of cell responses to cytotoxic drugs and environmental stress. A RealTime-Glo MT Cell Viability Assay to monitor cell viability in real time of continues cell culture during 40 hours of compound treatment was used to screen Tox21 10K library compounds in Hek293 cells. The RealTime-Glo MT Cell Viability Assay is a nonlytic, homogeneous, bioluminescent method to measure cell viability in real time using a simple, plate-based method. The assay involves adding NanoLuc luciferase and a cell-permeant prosubstrate to cells in culture. Viable cells reduce the proprietary prosubstrate to generate a substrate for NanoLuc luciferase. This substrate diffuses from cells into the surrounding culture medium, where it is rapidly used by the NanoLuc Enzyme to produce a luminescent signal. The signal correlates with the number of viable cells, making the assay well suited for cytotoxicity studies.
Tox21 Assay Protocol Summary:
The mixture of Hek293 cell suspension and reagents were dispensed at 600cells/6 ul/well in 1536-well tissue culture treated black solid bottom plates using a Multidrop dispenser. After the assay plates were incubated at a 37 C/5% CO2 incubator for 5 hours, 23 nL of compounds dissolved in DMSO, positive and negative controls was transferred to the assay plate by a pintool work station. The plates were incubated at 37 C for 40 hours. The luminescence intensity were measured at 0h, 8h, 16h, 24h, 32h and 40h time points using ViewLux plate reader during compound treatment.
Take `Nc1cccc(C(F)(F)F)c1`: the Potency result is “inactive”.

In the case of `CCc1cccc(CC)c1N`, the Potency entry is “inactive”.

Regarding `N[C@@H](Cc1cc(I)c(Oc2ccc(O)c(I)c2)c(I)c1)C(=O)O`, the Potency entry was “inactive”.

Turning to `OCCOCCOCCOCCOCCO`, the Potency entry is “inactive”.

Turning to `Cc1cc(C)c(O)c(C)c1`, the Potency entry was “inactive”.

Consider `O=C(NCC1CCCCN1)c1cc(OCC(F)(F)F)ccc1OCC(F)(F)F` (stereo not given), for which the Potency entry is “inactive”.

In the case of `Cc1cccc(C)c1[N+](=O)[O-]`, the Potency result was “inactive”.

As to `C=CC(=O)NCOCCCC`, the Potency entry was “inactive”.

As for `C[Si](C)(C)N[Si](C)(C)C`, the Potency entry is “inactive”.

With `NC(N)=S`, the Potency entry was “inactive”.

`Cc1cc(CC(=O)O)n(C)c1C(=O)c1ccc(Cl)cc1`: the Potency entry is “inactive”.

For `OB(O)O`, the Potency entry was “inactive”.

`CC(C=O)Cc1ccc(C(C)(C)C)cc1` (stereo not given): the Potency entry is “inactive”.

On to `OCC(CO)(CO)CO`, for which the Potency entry is “inactive”.

For the molecule `CC(=O)OCc1ccc2c(c1)OCO2`, the Potency result was “inactive”.

In the case of `COc1ccc2cc3[n+](cc2c1OC)CCc1cc2c(cc1-3)OCO2`, the Potency is 4.4 µM (active) and 10.7 µM (active).

For the molecule `C=C(C)CC(C)(C)C`, the Potency result was “inactive”.

Take `CC(C)(C)NC[C@H](O)COc1nsnc1N1CCOCC1`: the Potency result is “inactive”.

As for `Cc1ccc(C(C)C)cc1`, the Potency result is “inactive”.

`CC/C(C)=N/O`: the Potency entry is “inactive”.

Turning to `O=C(O)Cc1c[nH]c2ccccc12`, the Potency result was “inactive”.

As to `CCCN(CCC)C(=O)SCC`, the Potency result was “inactive”.

As for `CN=C(NC#N)NCCSCc1nc[nH]c1C`, the Potency entry was “inactive”.

Take `Clc1cccc(Cl)c1NC1=NCCN1`: the Potency result was “inactive”.

In the case of `C1CCCNCC1`, the Potency result is “inactive”.

For `O=C(O)C1=NN(c2ccc(S(=O)(=O)O)cc2)C(=O)C1`, the Potency entry was “inactive”.

As to `NCCNCCNCCN`, the Potency result is “inactive”.

As for `C=CC(C)(C)C`, the Potency result was “inactive”.

`CCCCCCCCCCCCCC(=O)O`: the Potency entry is “inactive”.

For the molecule `O=c1c(O)c(-c2ccc(O)c(O)c2)oc2cc(O)cc(O)c12`, the Potency result was “inactive”.

As for `O=Cc1ccc(CO)o1`, the Potency entry is “inactive”.

With `OC[C@H]1O[C@@H](Oc2ccc(O)cc2)[C@H](O)[C@@H](O)[C@@H]1O`, the Potency entry is “inactive”.

Take `Cc1ccncc1`: the Potency entry was “inactive”.

As for `CCN(CC)CCNC(=O)c1ccc(N)cc1`, the Potency entry was “inactive”.

With `CCCCCCCCCCCC(=O)N(C)CC(=O)O`, the Potency result is “inactive”.

Turning to `CCCOC(=O)NCCCN(C)C`, the Potency result is “inactive”.

Take `CCCCCCCCC(=O)O`: the Potency result is “inactive”.

Turning to `CC(=O)OC[C@H]1O[C@@](COC(C)=O)(O[C@H]2O[C@H](COC(C)=O)[C@@H](OC(C)=O)[C@H](OC(C)=O)[C@H]2OC(C)=O)[C@@H](OC(C)=O)[C@@H]1OC(C)=O`, the Potency entry was “inactive”.

In the case of `CCc1cccc(O)c1`, the Potency result was “inactive”.

For `Cc1ncc(CO)c(CO)c1O`, the Potency result was “inactive”.
